Drawing on PubChem BioAssay AID1259415 (National Center for Advancing Translational Sciences (NCATS), 2018), this text covers activity change, negative = inhibition for 23 compounds.

SMILES strings stand for the structures. Several values for one entry are separate records, joined by “and”; a condition that tells them apart may be missing. Equal values may be shown once. Out of some 410,000 compounds screened, about 18,000 (4.4%) were called active. Not shown: some 7% with an inconclusive outcome. Rule as the data show it: active = activity change below about -60%; inconclusive = no clear call, values can overlap the other calls; inactive = above about -39%. The full list was thinned out, with actives kept by preference. A structure can be active in one record and inactive in another.
% is scaled to controls: 0 for no effect and ±100 for the full control effect.

The nature of the test: qHTS Assay for inhibitors of the human cytomegalovirus (HCMV). The conditions noted are these: HFF cells, HCMV-luciferase reporter, 72 h; at 57.5 µM; stronger effect = lower value. The procedure, abridged: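 Screen run at 2 compound doses on HFFs infected with reporter HCMV, MOI 1 PFU/cell. Luciferase activity from cell lysates at 72 h post infection gave inhibition relative to buffer-only and Salinomycin wells.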
On to `Cc1cccc(OCC(=O)N(Cc2ccc(C(C)C)cc2)Cc2ccco2)c1C`, for which the activity change, negative = inhibition is -2.95% (inactive). With `Cc1nc(-c2nnc(SCC(=O)Nc3cc(C(F)(F)F)cc(C(F)(F)F)c3)n2C)cs1` the figure was 18.5% (inactive); with `Cc1nc2ccccc2nc1N/N=C/c1ccc(O)cc1O`, -86.2% (active); with `COc1cc(NC(=O)c2nc3ccccc3nc2C)cc(OC)c1OC`, 22.8% (inactive). For `Cc1n[nH]c(=O)nc1N/N=C/c1cccs1` the value was 11.4% (inactive). For `COc1ccc(CNC(=O)c2cc3cccc(OC)c3oc2=O)cc1` the value was -88.7% (active). Consider `COc1cccc2cc(C(=O)NCc3ccc(C)cc3)c(=N)oc12`, for which the activity change, negative = inhibition is -3.52% (inactive). With `COc1ccc(CNC(=O)c2c[nH]c3c(OC)cc(OC)cc3c2=O)cc1` the figure was -39% (inactive). With `Cc1c(Cl)cccc1NC(=O)CCS(=O)(=O)c1ccc2c(c1)oc(=O)n2C` the figure was -4.78% (inactive); with `Cc1ccc(NC(=O)CS(=O)CC(=O)N(c2ccccc2)C(C)C(=O)NC2CCCC2)cc1` (stereo not drawn), 4.37% (inactive); with `O=C(CC(n1cncn1)C(Cl)(Cl)Cl)c1ccc([N+](=O)[O-])cc1` (stereo not drawn), -0.398% (inactive). For `O=C(Cn1c[n+](CC(=O)c2ccc([N+](=O)[O-])cc2)cn1)c1ccc([N+](=O)[O-])cc1` the value was -34.4% (inactive) and -92.6% (active); for `O=C(CCn1nnc2ccccc21)OCC(=O)c1ccc([N+](=O)[O-])cc1`, 2.27% (inactive). Regarding `C[C@H](CO)N1C[C@H](C)[C@H](CN(C)C(=O)c2ccncc2)OCc2ccccc2-c2c(n(C)c3ccccc23)C1=O`, the activity change, negative = inhibition was -0.378% (inactive).

`CCN(CC)CCNc1ncnc2c1cnn2-c1cc(Cl)ccc1C`: the activity change, negative = inhibition was -19.7% (inactive). For the compound `COc1cc(NC(=O)C2=CC(c3ccc(C)cc3)=NS(=O)(=O)N2C)cc(OC)c1OC`, the activity change, negative = inhibition is 8.94% (inactive). With `COc1ccc(C2=NS(=O)(=O)N(C)C(C(=O)NC(C)c3ccccc3)=C2)cc1` (stereo not drawn) the figure was -13.9% (inactive) and -20.9% (inactive); with `COc1ccc(NC(=O)C2=CC(c3ccc(OC)c(OC)c3)=NS(=O)(=O)N2C)cc1`, -70.9% (active); with `COc1ccccc1-c1nnc(SCC(N)=O)o1`, 64.6% (inactive). With `Cc1ccc(/C=C/C(=O)Nc2ccc([N+](=O)[O-])c(NC(=O)/C=C/c3ccc(C)o3)c2)o1` the figure was -77% (active); with `O=C(N/N=C/c1ccc(O)c(O)c1)C1c2ccccc2Oc2ccccc21`, 23.9% (inactive). With `Cc1cccc(-n2c(=O)c3c(c4cc(C)ccc4n3C)n(CC(=O)Nc3ccccc3Cl)c2=O)c1` the figure was -1.31% (inactive); with `Cc1oc(-c2ccccc2)nc1Cn1c(SCc2cccc(C(F)(F)F)c2)nc2cccnc21`, -23.2% (inactive).
